This is an account of results in PubChem BioAssay (NCI).

This is part of a sample that, as a whole, favours compounds with a hit. Of some 83,000 tested, about 20% had one in any assay.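 Growth was measured after 48 h exposure to one concentration of compound in 96-well plates. Values under 10 count as active.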 Active and inactive are the calls of the source.

Test systems include HCT-15 colon; HT29 colon; SNB-75 CNS; SNB-19 CNS; U251 CNS; PC-3 prostate; SK-MEL-5 melanoma; UACC-62 melanoma; LOX IMVI melanoma; SK-MEL-28 melanoma.
What all share (assay): NCI-60 one-dose screen, 48 h (100 = growth as untreated, 0 = no growth, -100 = all killed)
Holding throughout (conditions): 10 µM unless noted

In the case of `COc1ccc(/C=C2\Oc3cc(OCCN4CCCC4)ccc3C2=O)c(OC)c1`, the growth is 80.2% (inactive) in the experiment with HCT-15 colon; 17.6% (inactive) with HT29 colon; 93.2% (inactive) in the experiment with SNB-75 CNS; 92.2% (inactive) in the experiment on SNB-19 CNS; 76.5% (inactive) with U251 CNS; 84.9% (inactive) in the experiment with PC-3 prostate. The growth with SK-MEL-5 melanoma was 90.2% (inactive); with UACC-62 melanoma, 101% (inactive); in the experiment with LOX IMVI melanoma, 81.2% (inactive); with SK-MEL-28 melanoma it was 96.9% (inactive).

Turning to `CCn1c(=O)c2c(=O)c3c4c(oc3oc2c2ccccc21)C(=O)c1ccccc1C4=O`, the growth was 79.6% (inactive) with HCT-15 colon; 63% (inactive) in the experiment with HT29 colon; 120% (inactive) in the experiment on SNB-75 CNS; 90.2% (inactive) with SNB-19 CNS; 57.7% (inactive) with U251 CNS; 42.4% (inactive) with PC-3 prostate. The growth in the experiment on SK-MEL-5 melanoma is 67.4% (inactive); in the experiment on UACC-62 melanoma, 64% (inactive); with LOX IMVI melanoma, 32.4% (inactive); with SK-MEL-28 melanoma, 107% (inactive).

Turning to `O=S(=O)(NCCCNc1nccc(-c2c(-c3ccccc3)nc3sccn23)n1)c1ccc(F)cc1`, the growth with HCT-15 colon is 19.4% (inactive); in the experiment with HT29 colon, 29% (inactive); with SNB-75 CNS, 44% (inactive); in the experiment with SNB-19 CNS it was 75.1% (inactive); in the experiment with U251 CNS, 46.4% (inactive); in the experiment with PC-3 prostate it was 60.6% (inactive). Moreover, the growth is 14.3% (inactive) in the experiment with SK-MEL-5 melanoma, 23.1% (inactive) in the experiment on UACC-62 melanoma, 23.7% (inactive) in the experiment on LOX IMVI melanoma and 56.3% (inactive) in the experiment with SK-MEL-28 melanoma.

Regarding `C#CCN1C(=O)/C(=c2\sc3n(c2=O)NC2C(N=3)N(CC)C(=O)N2CC)c2ccccc21` (stereo not given), the growth in the experiment with HCT-15 colon was 43.8% (inactive); with HT29 colon it was 26.2% (inactive); in the experiment with SNB-75 CNS it was 14.2% (inactive); in the experiment with SNB-19 CNS, 89.1% (inactive); in the experiment with U251 CNS it was 94.4% (inactive); in the experiment with PC-3 prostate it was 47.5% (inactive). The growth in the experiment on SK-MEL-5 melanoma is 53% (inactive); in the experiment with UACC-62 melanoma it was 54.1% (inactive); with LOX IMVI melanoma it was 60.3% (inactive); in the experiment on SK-MEL-28 melanoma, 57.3% (inactive).

On to `COc1ccc(Cn2cc(COc3cc(/C=C/C(=O)c4cc(OC)c(OC)c(OC)c4)ccc3OC)nn2)cc1`, for which the growth in the experiment on HCT-15 colon was 38.5% (inactive); with HT29 colon it was 13% (inactive); in the experiment with SNB-75 CNS it was 59.8% (inactive); in the experiment with SNB-19 CNS, 82.6% (inactive); in the experiment with U251 CNS, 44.6% (inactive); in the experiment on PC-3 prostate, 44.5% (inactive). Besides, the growth is 80.2% (inactive) in the experiment on SK-MEL-5 melanoma, 70.1% (inactive) in the experiment with UACC-62 melanoma, 36.4% (inactive) in the experiment with LOX IMVI melanoma and 84.6% (inactive) in the experiment with SK-MEL-28 melanoma.

With `Cc1c(C2=NNC(c3ccc4c(c3)OCO4)C2)[n+]([O-])c2ccccc2[n+]1[O-]` (stereo not given), the growth was 103% (inactive) in the experiment with HCT-15 colon; 110% (inactive) in the experiment with HT29 colon; 88.9% (inactive) in the experiment with SNB-75 CNS; 103% (inactive) in the experiment with SNB-19 CNS; 110% (inactive) with U251 CNS; 96% (inactive) in the experiment with PC-3 prostate. Moreover, the growth in the experiment on SK-MEL-5 melanoma is 97.9% (inactive); in the experiment with UACC-62 melanoma, 118% (inactive); in the experiment with LOX IMVI melanoma, 96.1% (inactive); in the experiment with SK-MEL-28 melanoma, 113% (inactive).

In the case of `Cc1cc(C)c(NC(=O)c2sc3nc4c(cc3c2N)CN(Cc2ccccc2)CC4)c(C)c1`, the growth in the experiment on HCT-15 colon is 21.7% (inactive); in the experiment on HT29 colon it was 7.19% (active); in the experiment on SNB-75 CNS, 7.64% (active); in the experiment with SNB-19 CNS, 42.9% (inactive); in the experiment on U251 CNS, 32.9% (inactive); in the experiment on PC-3 prostate, 22% (inactive). The growth with SK-MEL-5 melanoma was 26.1% (inactive); in the experiment on UACC-62 melanoma it was 24.5% (inactive); with LOX IMVI melanoma, 38.7% (inactive); with SK-MEL-28 melanoma, 57.1% (inactive).

As to `COc1ccc2c(c1)NC(=O)CN2c1nc(NC2CC2)nc2ccccc12`, the growth is 10.5% (inactive) in the experiment with HCT-15 colon; 3.45% (active) with HT29 colon; 31.4% (inactive) with SNB-75 CNS; 29.9% (inactive) in the experiment with SNB-19 CNS; 11.8% (inactive) in the experiment with U251 CNS; 4.75% (active) in the experiment on PC-3 prostate. The growth in the experiment with SK-MEL-5 melanoma is -55.3% (active); in the experiment with UACC-62 melanoma it was 26.1% (inactive); in the experiment on LOX IMVI melanoma, 34.9% (inactive); in the experiment on SK-MEL-28 melanoma it was 54.7% (inactive).

As to `Cc1cccc(NC(=O)c2sc3nc4c(cc3c2N)CCC4)c1C`, the growth is 20.1% (inactive) in the experiment with HCT-15 colon; 1.41% (active) in the experiment on HT29 colon; 13.9% (inactive) with SNB-75 CNS; 38% (inactive) in the experiment with SNB-19 CNS; 16.6% (inactive) with U251 CNS; 11.2% (inactive) in the experiment on PC-3 prostate. Moreover, the growth in the experiment with SK-MEL-5 melanoma is 24.4% (inactive); in the experiment on UACC-62 melanoma, 28.7% (inactive); in the experiment with LOX IMVI melanoma, 24.5% (inactive); in the experiment with SK-MEL-28 melanoma, 57.8% (inactive).

In the case of `COc1ccc(/C=C/c2nc(N3CCOCC3)c3cc(F)c(F)cc3n2)cc1OC`, the growth in the experiment with HCT-15 colon was 36.3% (inactive); with HT29 colon it was 42.4% (inactive); in the experiment with SNB-75 CNS, 54.8% (inactive); with SNB-19 CNS it was 45.3% (inactive); in the experiment on U251 CNS, 41.5% (inactive); with PC-3 prostate, 8.26% (active). The growth in the experiment on SK-MEL-5 melanoma was -18.1% (active); in the experiment with UACC-62 melanoma, 41.1% (inactive); in the experiment with LOX IMVI melanoma it was 36.4% (inactive); in the experiment with SK-MEL-28 melanoma, 52.4% (inactive).

On to `CCCCNc1nnc(-c2cc(-c3cc4ccccc4o3)nn2-c2ccccc2)o1`, for which the growth with HCT-15 colon is 95.3% (inactive); with HT29 colon, 93.6% (inactive); with SNB-75 CNS, 102% (inactive); in the experiment with SNB-19 CNS it was 91.2% (inactive); in the experiment with U251 CNS it was 82.1% (inactive); with PC-3 prostate, 83.6% (inactive). Besides, the growth with SK-MEL-5 melanoma was 71.9% (inactive); in the experiment on UACC-62 melanoma, 76.7% (inactive); in the experiment on LOX IMVI melanoma, 82.3% (inactive); with SK-MEL-28 melanoma, 108% (inactive).

For `C/C(=C\c1csc(C)n1)[C@@H]1C[C@@H]2O[C@]2(C)CCC[C@H](C)[C@H](O)[C@@H](C)C(=O)C(C)(C)[C@@H](O)CC(=O)N1`, the growth was -93.4% (active) in the experiment with HCT-15 colon; -10.4% (active) in the experiment on HT29 colon; -19.4% (active) with SNB-75 CNS; -41.4% (active) with SNB-19 CNS; -100% (active) in the experiment on U251 CNS; -63.9% (active) with PC-3 prostate. The growth is -89.9% (active) in the experiment on SK-MEL-5 melanoma, -93.7% (active) with UACC-62 melanoma, -100% (active) with LOX IMVI melanoma and -43.3% (active) in the experiment with SK-MEL-28 melanoma.
